This is a sample that favours compounds with a hit; in the whole collection about 10% have one here.
KB-V1 MDR tox: qHTS assay for MDR1-selective chemotherapeutics: Primary screen using the drug-selected MDR subline cells KB-V1; Potency, µM (highest dose often 46.1 µM), usual class: cytotoxic; KB-V1 MDR cells viability, CellTiter-Glo, 72 h; 400,000 tested, 3.4% active; note: % is set by controls: 0 for no effect and ±100 for the full control effect; nearly all actives have a fitted effect of over 60% in size
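KB-V1, DMEM (no phenol red) + 10% FBS; cpd pin-transferred, titration series; 72 h, 37 degrees C; CellTiter-Glo, luminescence. Data normalized, curve-fit.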
VP16 counter: VP16 counterscreen qHTS for inhibitors of ROR gamma transcriptional activity; Drosophila S2 Gal4-VP16 UAS-luciferase, luminescence, 20 h; Potency, µM (highest dose often 53.6 µM), for the others: top-dose activity, negative = inhibition, most hits filed as inhibitors; 310,000 tested, 3.5% active;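 note: Gal4-VP16 expression switched on by copper sulfate through the metallothionein promoter; % is set by controls: 0 for no effect and ±100 for the full control effect; nearly all actives have a fitted effect of over 50% in size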
KB-3-1 tox: qHTS assay for MDR1-selective chemotherapeutics: Primary screen using the parental adenocarcinoma cell KB-3-1 | Potency, µM (titrated, usually from 46.1 µM), most hits filed as cytotoxic | 400,000 tested, 1.4% active | KB-3-1 viability, CellTiter-Glo ATP luminescence, 72 h | AID 1347075, 2019; note: % is set by controls: 0 for no effect and ±100 for the full control effect; nearly all actives have a fitted effect of over 60% in size
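Multi-concentration cytotoxicity screen in KB-3-1 cells grown in DMEM lacking phenol red with 10% FBS. After 72 h at 37 °C with compound, ATP-dependent luminescence was recorded.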
RORgamma inh: qHTS for inhibitors of ROR gamma transcriptional activity | Nuclear receptor ROR-gamma (Mus musculus), P51450 | Drosophila S2 Gal4-RORgamma UAS-luciferase reporter, 20 h | Potency, µM (series often up to 53.6 µM), without a hit: top-dose activity change, negative = inhibition, most hits filed as inhibitors | 310,000 tested, 5.4% active; note: % is set by controls: 0 for no effect and ±100 for the full control effect; nearly all actives have a fitted effect of over 60% in size
Target sequence (P51450 whole entry, looked up, the tested form may be a part): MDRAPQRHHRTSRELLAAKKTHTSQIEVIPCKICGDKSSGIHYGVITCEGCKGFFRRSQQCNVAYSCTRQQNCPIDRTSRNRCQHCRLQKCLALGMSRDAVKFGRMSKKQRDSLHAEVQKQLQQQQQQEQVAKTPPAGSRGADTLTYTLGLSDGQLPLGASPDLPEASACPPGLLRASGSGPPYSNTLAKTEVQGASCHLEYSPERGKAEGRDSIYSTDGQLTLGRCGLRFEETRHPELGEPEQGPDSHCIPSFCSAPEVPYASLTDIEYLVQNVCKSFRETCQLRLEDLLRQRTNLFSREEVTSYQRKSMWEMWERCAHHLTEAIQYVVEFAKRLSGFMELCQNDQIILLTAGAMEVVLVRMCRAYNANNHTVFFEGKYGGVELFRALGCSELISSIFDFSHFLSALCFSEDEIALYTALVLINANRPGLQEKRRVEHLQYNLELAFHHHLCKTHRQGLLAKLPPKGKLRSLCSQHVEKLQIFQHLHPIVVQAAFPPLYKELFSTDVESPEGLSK
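ROR gamma transcriptional activity was tracked as Gal4-UAS luciferase output in stably transfected Drosophila Schneider cells, with compound added 1 hr before 700 uM copper sulfate induction and a 20 hr ambient-temperature incubation.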
SW480 rerep: A quantitative high throughput screen for small molecules that induce DNA re-replication in SW480 colon adenocarcinoma cells. AID 624297, 2012. SW480 DNA re-replication, Hoechst DNA content imaging, 48 h. 340,000 tested, 1.8% active. Potency, µM (titrated, usually from 46.1 µM), for the others: top-dose re-replication activation, most hits filed as activators; note: % of control where 0% means no effect; nearly all actives have a fitted effect of over 55% in size
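Hoechst fluorescence of nuclei (405 nm excitation, 500-530 nm emission) measured by plate-scanning imager after 48 hr compound exposure at 37 C; re-replication scored as increased number of nuclei with elevated intensity.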
MCF10A rerep: A quantitative high throughput screen for small molecules that induce DNA re-replication in MCF 10a normal breast cells; 350,000 tested, 2.9% active; MCF 10A DNA re-replication, Hoechst nuclear intensity, 48 h; Potency, µM (doses to about 46.1 µM), for inactives: at the highest dose activity, positive = re-replication, hits mostly activators; note: % of control where 0% means no effect; nearly all actives have a fitted effect of over 50% in size
* hit, by the source's call; i = inactive; ? = inconclusive; nt = not tested or not shown; [ ] = remark or other dose. Calls come from the whole dose curve; as a rule, active = well fitted curve in the direction sought with a large enough effect; inconclusive = small, poorly fitted or top-dose-only effect, or another doubt; inactive = no such curve, though single readings can be large; an effect the other way counts as inactive or inconclusive. Potency is the fitted concentration of half-maximal effect.

SMILES | KB-V1 MDR tox | VP16 counter | KB-3-1 tox | RORgamma inh | SW480 rerep | MCF10A rerep
Oc1c(Cl)cc(CN2CCCCC2)c2cccnc12 | nt | 3.5µM* | nt | 4.5µM* | nt | nt
COC1CCC(C(=O)c2ccc3nc4c(cc3c2)CCCO4)CC1 (stereo not given) | nt | -11% | nt | 0% | nt | nt
Cc1ccc(O)c(NC(=O)COCc2cc(-c3ccco3)on2)c1 | i | nt | i | nt | nt | nt
Cn1cc(-c2nc3cnc(N4CCNCC4)nc3n(C)c2=O)c2ccccc21 | nt | 11µM* | nt | 10µM* | nt | nt
CCCN(CC(=O)Nc1ccccc1C)C(=O)COc1c(C)cccc1C | i | nt | i | nt | 3% | -3%
CC1=NN(C(N)=S)C(=O)C1N=Nc1ccc(Cl)cc1 (stereo not given) | ? | 1.1µM* | ? | 0.4µM* | 18µM* | 9%
CCCCCCCc1cc2c(cn1)C(=O)C(C)(OC(C)=O)C(O)=C2Cl (stereo not given) | nt | 1% | nt | 19% | nt | nt
COc1cccc(CNC(=O)c2ccc3nc(-c4ccc(F)cc4)c(-c4ccc(F)cc4)nc3c2)c1 | i | nt | i | nt | nt | nt
COc1ccc2c(c1)CC(C(=O)N1CCC(C(N)=O)CC1)CO2 (stereo not given) | i | nt | i | nt | nt | nt
CN(C)c1ccc(CNC(=O)C2COc3ccccc3C2)cc1 (stereo not given) | i | nt | i | nt | nt | nt
CC1(C)Cc2nc3sc4c(SCC(=O)NCc5ccco5)ncnc4c3cc2CO1 | ? | -18% | 4.6µM* | ? | 3.3µM* | 3.3µM*
Cc1ccc(C(=O)N/N=C\c2cccn2C)cn1 | i | ? | i | 11µM* | 1%[9.22 µM] | -5%
C=CCn1c(NS(=O)(=O)c2ccccc2)c(S(=O)(=O)c2ccc(C)cc2)c2nc3ccccc3nc21 | 13µM* | 25µM* | ? | 16µM* | ? | 15µM*
COc1ccc(/C=N/NC(=O)c2cccnc2)cc1CN1CCCc2ccccc21 | i | -29% | i | 10µM* | 20% | ?
COc1ccnc(CSC(N)=Nc2ccc(F)cc2)c1 | ? | ? | ? | 10µM* | ? | 12%
Cc1ccc(C2=NCN(c3ccc(C(=O)O)cc3)C(=S)N2)cc1 | nt | -1% | nt | 1% | nt | nt
COc1ccc(C2=NOC(C(=O)NC3CCCCC3)C2)cc1OC (stereo not given) | 16µM* | 4% | i | 2% | -9% | -2%
Cc1nc2cnc(N3CCOCC3)nc2n(C[C@H]2CCCO2)c1=O | nt | -9% | nt | 2% | nt | nt
Cn1c(=S)[nH]c2scc(-c3cccs3)c2c1=O | ? | 5µM* | ? | 0.79µM* | 0% | ?
CC(C)=C1C2CCC1C1C(=O)N(c3nc(-c4ccc(F)cc4)c(C)s3)C(=O)C21 (stereo not given) | ? | 20µM* | i | 4% | 16%[9.22 µM] | ?
COCCNC(=O)Nc1cc(C(=O)NCc2ccc(C(C)C)cc2)ccc1N1CCCC1 | i | nt | i | nt | nt | nt
Cc1ccc(Cn2nnnc2CN2CCC(c3nc4ccc(Cl)cc4[nH]3)CC2)cc1 | 3.3µM* | -9%[0.365 µM] | 18µM* | 43% | 12% | ?
CCc1nc(N2CCN(C(=O)CCl)CC2)c2c3c(sc2n1)CC(C)CC3 (stereo not given) | ? | ? | ? | 16µM* | ? | ?
O=C(NNc1ncnc2c1cnn2-c1ccc(F)cc1)c1cccs1 | ? | -5% | i | 13µM* | 20% | ?
O=[N+]([O-])c1ccc(CN2CCCCCC2)cc1 | i | -2% | i | -42% | -8% | 7%
SMILES | KB-V1 MDR tox | VP16 counter | KB-3-1 tox | RORgamma inh | SW480 rerep | MCF10A rerep
Cc1ccc(C2=NN(C(=O)CSc3nc4ncc(Cl)cc4[nH]3)C(c3ccco3)C2)cc1 (stereo not given) | i | -1% | i | -20% | 3% | 5%
COCCCNc1nc2ccccc2nc1NS(=O)(=O)c1ccc(Cl)cc1 | i | -2% | i | 17% | -9% | 5%
COc1ccc(S(=O)(=O)c2c(Nc3c(C)cccc3C)sc(C(=O)c3ccc4c(c3)OCO4)c2N)cc1 | ? | nt | 3.7µM* | nt | nt | nt
C[C@H](CO)N1C[C@H](C)[C@@H](CN(C)S(=O)(=O)c2cn(C)cn2)Oc2ncc(Br)cc2C1=O | i | nt | i | nt | nt | nt
Cc1cc(S(=O)(=O)c2ccc([N+](=O)[O-])cn2)ccc1Br | ? | nt | ? | nt | 2% | ?
CCc1cccc(OCC(=O)Nc2ccc(C)c(S(=O)(=O)N3CCCCCC3)c2)c1 | i | nt | i | nt | -266% | -27%
CC(OC(=O)c1cccc(N(C)C)c1)C(=O)N1CCc2ccccc2C1 (stereo not given) | 8.2µM* | nt | i | nt | -1% | 12%
O=C(Oc1c(-c2ccccc2)c(=O)n2c3c(cccc13)CC2)c1ccccc1 | ? | 0% | ? | 6% | -3% | ?
O=C(N/N=C/c1cc([N+](=O)[O-])ccc1O)Nc1ccccc1 | i | 22µM* | ? | 4.5µM* | ? | ?
COC(=O)C1=C(C)NC(=O)C1(NC(=O)c1cc(OC)c(OC)c(OC)c1)C(F)(F)F (stereo not given) | i | nt | i | nt | nt | nt
CN(C)CCCN(C(=O)c1ccc2c(c1)CCCC2)c1nc2ccc(F)cc2s1 | 4.1µM* | ? | i | ? | ? | ?
CCn1c(CCc2ccccc2)nc2ccccc21 | i | ? | i | ? | -1% | 9%
COc1ccc(-c2cc(C(=O)Oc3ccc([N+](=O)[O-])cc3)c3ccccc3n2)cc1 | i | ? | i | ? | ? | 18µM*
O=C(COC(=O)c1ccc(F)cc1)NCc1ccc(F)cc1 | ? | nt | ? | nt | 3% | -1%
CCC(NC(=O)c1ccccc1O)c1ccccc1 (stereo not given) | 16µM* | 14% | i | 1% | -2% | -2%
O=C(COC(=O)/C=C/c1ccccc1Cl)NCCNC(=O)COC(=O)/C=C/c1ccccc1Cl | i | ? | i | ? | -7% | 28%
CCOC(=O)N1CCc2c(sc(NCc3ccc(N(C)C)cc3)c2C(=O)Nc2ccccc2OCC)C1 | ? | nt | i | nt | nt | nt
COc1ccc(Cl)cc1NC(=S)Nc1cccc(C)c1 | i | ? | i | 11µM* | 1% | -9%

From PubChem BioAssay
